# Assay results taken from paper PMC7862700, “An all-to-all approach to the identification of sequence-specific readers for epigenetic DNA modifications on cytosine”.
# Columns and labels:
# Test in all cases: DAPPL (digital affinity profiling via proximity ligation, sequencing); 10 mM Tris-HCl pH 7.5, 50 mM NaCl, 1 mM DTT, 4% glycerol, room temperature, 30 min; GST-TFs on glutathione beads, 16-mer random dsDNA library, 0.1% formaldehyde crosslink after washing; high values mean tight binding
# FLI1 = biological target: T1, FLI1 (Homo sapiens, UniProt Q01543 1-452); settings: protein: recombinant; tags: N-terminal GST; dsDNA, one strand shown
# T1 sequence: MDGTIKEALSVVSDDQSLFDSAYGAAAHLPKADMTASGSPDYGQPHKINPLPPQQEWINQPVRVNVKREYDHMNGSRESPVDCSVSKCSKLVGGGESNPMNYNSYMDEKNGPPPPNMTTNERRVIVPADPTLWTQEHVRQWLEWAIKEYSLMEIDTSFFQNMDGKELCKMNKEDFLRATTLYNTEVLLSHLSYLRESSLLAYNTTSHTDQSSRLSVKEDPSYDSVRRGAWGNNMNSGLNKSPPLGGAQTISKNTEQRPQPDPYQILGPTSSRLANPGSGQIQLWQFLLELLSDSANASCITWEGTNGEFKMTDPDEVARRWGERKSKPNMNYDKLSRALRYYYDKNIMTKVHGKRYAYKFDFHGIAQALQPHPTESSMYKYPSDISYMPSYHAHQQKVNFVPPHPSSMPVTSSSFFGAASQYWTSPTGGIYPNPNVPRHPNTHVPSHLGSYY
# Summary of the method: (§1)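 Human transcription factors were made in yeast as GST fusions, captured on glutathione beads and barcoded with DNA. With a tag-only sample included, the pool was incubated with 200 nmole of a random double-stranded 16-mer DNA library in Tris/NaCl/DTT/glycerol buffer at room temperature for 30 min, then crosslinked with 0.1% formaldehyde after washing, ligated by proximity, amplified and sequenced. For binding signal, each hexamer's read frequency for a factor is divided by its frequency for the tag-only sample.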
# ELK1 = biological target: T2, ELK1 (Homo sapiens, UniProt P19419 1-428); settings: protein: recombinant; tags: N-terminal GST; dsDNA, one strand shown
# T2 sequence: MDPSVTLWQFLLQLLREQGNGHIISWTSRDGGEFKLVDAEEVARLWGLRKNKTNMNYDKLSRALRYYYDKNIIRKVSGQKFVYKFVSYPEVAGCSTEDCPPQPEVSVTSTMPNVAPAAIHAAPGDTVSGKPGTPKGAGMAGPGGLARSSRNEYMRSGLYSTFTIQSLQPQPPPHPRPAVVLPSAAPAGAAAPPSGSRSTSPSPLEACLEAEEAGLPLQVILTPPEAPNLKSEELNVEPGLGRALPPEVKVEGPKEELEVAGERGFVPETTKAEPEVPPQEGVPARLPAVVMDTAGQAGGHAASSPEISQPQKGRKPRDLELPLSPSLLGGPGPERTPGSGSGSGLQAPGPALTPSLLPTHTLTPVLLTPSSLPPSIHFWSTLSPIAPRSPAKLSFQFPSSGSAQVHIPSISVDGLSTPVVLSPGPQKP
# Summary of the method: as §1
# GABPA = biological target: T3, GABPA (Homo sapiens, UniProt Q06546 1-454); settings: protein: recombinant; tags: N-terminal GST; dsDNA, one strand shown
# T3 sequence: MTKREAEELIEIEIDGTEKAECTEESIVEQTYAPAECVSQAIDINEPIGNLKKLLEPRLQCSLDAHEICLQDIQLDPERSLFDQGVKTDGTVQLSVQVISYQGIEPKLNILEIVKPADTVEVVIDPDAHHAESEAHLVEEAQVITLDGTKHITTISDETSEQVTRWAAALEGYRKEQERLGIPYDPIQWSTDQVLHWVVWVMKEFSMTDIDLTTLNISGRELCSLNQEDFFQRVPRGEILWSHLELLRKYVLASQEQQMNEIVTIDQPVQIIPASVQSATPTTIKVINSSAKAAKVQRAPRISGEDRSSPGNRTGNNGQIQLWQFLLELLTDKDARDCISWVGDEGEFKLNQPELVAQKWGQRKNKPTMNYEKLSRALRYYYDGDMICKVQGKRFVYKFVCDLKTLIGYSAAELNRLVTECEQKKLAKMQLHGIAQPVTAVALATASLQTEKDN
# Summary of the method: as §1
# ERG = biological target: T4, ERG (Homo sapiens, UniProt P11308 1-479); settings: protein: recombinant; tags: N-terminal GST; dsDNA, one strand shown
# T4 sequence: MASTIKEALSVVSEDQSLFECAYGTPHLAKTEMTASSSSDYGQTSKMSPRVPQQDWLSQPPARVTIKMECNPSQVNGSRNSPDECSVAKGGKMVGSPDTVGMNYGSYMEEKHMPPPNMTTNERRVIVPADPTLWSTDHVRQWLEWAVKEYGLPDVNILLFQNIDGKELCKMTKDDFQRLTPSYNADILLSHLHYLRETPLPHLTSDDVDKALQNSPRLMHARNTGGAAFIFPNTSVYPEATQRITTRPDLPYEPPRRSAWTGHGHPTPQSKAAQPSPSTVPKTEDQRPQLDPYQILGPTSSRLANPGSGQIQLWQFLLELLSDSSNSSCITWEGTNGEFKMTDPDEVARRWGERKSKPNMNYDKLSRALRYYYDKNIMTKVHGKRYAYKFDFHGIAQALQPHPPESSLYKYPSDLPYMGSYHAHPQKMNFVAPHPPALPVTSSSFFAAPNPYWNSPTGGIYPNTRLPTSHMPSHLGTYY
# Summary of the method: as §1
# ELF1 = ELF1 (Homo sapiens, UniProt P32519 1-619); settings: protein: recombinant; tags: N-terminal GST; dsDNA, one strand shown
# Sequence of ELF1 (P32519 whole entry): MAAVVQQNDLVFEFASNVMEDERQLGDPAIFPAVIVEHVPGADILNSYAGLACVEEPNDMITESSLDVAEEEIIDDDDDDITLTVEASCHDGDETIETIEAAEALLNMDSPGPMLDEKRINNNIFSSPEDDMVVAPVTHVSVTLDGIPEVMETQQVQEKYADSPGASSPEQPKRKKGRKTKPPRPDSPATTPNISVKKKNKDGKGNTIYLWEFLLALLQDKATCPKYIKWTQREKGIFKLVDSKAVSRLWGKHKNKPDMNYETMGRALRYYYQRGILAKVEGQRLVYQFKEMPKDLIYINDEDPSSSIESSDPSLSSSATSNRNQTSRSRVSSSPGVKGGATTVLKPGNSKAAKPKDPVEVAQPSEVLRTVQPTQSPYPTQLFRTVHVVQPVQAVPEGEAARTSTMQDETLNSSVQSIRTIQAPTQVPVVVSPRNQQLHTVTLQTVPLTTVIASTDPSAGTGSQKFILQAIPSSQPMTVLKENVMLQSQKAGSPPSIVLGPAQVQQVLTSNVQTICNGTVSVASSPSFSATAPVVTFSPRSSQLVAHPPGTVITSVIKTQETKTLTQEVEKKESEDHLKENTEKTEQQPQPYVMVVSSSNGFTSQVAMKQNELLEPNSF
# Summary of the method: as §1
# EHF = biological target: T5, EHF (Homo sapiens, UniProt Q9NZC4 1-300); settings: protein: recombinant; tags: N-terminal GST; dsDNA, one strand shown
# T5 sequence: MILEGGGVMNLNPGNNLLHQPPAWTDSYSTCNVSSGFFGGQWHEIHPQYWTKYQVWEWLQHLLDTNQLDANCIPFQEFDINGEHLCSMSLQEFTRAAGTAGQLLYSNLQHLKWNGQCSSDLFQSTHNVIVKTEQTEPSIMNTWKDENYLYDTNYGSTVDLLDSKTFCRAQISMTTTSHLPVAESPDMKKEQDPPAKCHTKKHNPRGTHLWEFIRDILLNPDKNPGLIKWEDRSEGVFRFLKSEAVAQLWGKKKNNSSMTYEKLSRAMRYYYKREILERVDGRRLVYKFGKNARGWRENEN
# Summary of the method: as §1
# SPI1 = SPI1 (Homo sapiens, UniProt P17947 1-270); settings: protein: recombinant; tags: N-terminal GST; dsDNA, one strand shown
# Summary of the method: as §1
# SPIB = SPIB (Homo sapiens, UniProt Q01892 1-262); settings: protein: recombinant; tags: N-terminal GST; dsDNA, one strand shown
# Sequence of SPIB (Q01892 whole entry): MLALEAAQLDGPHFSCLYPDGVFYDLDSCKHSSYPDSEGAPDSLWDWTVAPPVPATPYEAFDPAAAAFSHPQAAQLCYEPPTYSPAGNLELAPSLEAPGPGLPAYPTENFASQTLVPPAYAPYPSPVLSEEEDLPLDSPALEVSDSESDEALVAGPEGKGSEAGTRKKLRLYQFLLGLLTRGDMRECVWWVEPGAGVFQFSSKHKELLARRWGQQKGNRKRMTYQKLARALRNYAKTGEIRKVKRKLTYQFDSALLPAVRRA
# Summary of the method: as §1
# ELK3 = biological target: T6, ELK3 (Homo sapiens, UniProt P41970 1-407); settings: protein: recombinant; tags: N-terminal GST; dsDNA, one strand shown
# T6 sequence: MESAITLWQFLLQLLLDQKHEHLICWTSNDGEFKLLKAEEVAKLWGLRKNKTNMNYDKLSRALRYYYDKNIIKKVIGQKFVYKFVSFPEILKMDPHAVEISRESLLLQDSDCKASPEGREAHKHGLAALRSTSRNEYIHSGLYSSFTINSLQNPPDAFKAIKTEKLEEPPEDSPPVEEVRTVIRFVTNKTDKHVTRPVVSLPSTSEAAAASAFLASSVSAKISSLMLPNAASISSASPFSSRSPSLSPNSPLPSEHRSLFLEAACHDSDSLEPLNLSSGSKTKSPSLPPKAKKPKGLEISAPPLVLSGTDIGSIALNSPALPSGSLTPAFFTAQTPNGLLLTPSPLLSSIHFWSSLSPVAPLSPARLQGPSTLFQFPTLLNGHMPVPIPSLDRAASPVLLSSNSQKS
# Summary of the method: as §1
# FEV = biological target: T7, FEV (Homo sapiens, UniProt Q99581 1-238); settings: protein: recombinant; tags: N-terminal GST; dsDNA, one strand shown
# T7 sequence: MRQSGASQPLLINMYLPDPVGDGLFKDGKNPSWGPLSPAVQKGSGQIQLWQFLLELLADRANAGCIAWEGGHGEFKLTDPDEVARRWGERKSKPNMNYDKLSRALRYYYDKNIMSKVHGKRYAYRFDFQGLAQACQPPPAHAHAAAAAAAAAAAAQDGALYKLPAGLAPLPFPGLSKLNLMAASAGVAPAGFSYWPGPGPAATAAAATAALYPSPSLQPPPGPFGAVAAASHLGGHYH
# Summary of the method: as §1
# ETV5 = ETV5 (Homo sapiens, UniProt P41161 1-510); settings: protein: recombinant; tags: N-terminal GST; dsDNA, one strand shown
# Sequence of ETV5 (P41161 whole entry): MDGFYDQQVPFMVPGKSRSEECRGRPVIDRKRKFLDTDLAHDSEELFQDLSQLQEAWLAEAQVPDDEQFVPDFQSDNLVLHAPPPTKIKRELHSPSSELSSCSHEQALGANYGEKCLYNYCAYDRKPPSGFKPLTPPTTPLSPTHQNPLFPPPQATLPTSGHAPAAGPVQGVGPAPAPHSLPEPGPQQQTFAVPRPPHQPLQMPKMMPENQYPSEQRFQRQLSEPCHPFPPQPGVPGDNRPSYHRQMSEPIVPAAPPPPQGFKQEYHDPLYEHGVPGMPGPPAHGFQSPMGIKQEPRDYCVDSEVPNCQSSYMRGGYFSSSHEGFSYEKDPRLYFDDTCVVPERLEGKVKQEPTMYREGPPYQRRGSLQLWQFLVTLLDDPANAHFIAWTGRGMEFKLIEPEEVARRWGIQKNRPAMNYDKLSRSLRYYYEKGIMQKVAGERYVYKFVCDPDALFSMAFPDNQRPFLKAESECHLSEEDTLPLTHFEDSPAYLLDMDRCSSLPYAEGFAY
# Summary of the method: as §1
# HSF1 = HSF1 (Homo sapiens, UniProt Q00613 1-529); settings: protein: recombinant; tags: N-terminal GST; chain copies: 3; dsDNA, one strand shown
# Sequence of HSF1 (Q00613 whole entry): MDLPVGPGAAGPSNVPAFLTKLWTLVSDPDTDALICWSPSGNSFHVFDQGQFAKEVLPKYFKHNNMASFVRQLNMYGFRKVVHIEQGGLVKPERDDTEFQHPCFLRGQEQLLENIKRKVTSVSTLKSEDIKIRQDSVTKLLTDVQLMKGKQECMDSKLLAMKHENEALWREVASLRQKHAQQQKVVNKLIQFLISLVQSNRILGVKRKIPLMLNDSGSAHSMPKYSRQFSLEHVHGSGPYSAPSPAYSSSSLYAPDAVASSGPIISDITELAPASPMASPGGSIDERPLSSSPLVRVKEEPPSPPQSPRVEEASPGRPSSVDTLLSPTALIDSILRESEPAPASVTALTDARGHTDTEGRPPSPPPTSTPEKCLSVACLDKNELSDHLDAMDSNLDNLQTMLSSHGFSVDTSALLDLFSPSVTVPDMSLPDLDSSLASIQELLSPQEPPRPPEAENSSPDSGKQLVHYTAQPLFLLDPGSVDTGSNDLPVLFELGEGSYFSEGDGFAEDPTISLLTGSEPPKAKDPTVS
# Summary of the method: as §1
# SPIC = biological target: T8, SPIC (Homo sapiens, UniProt Q8N5J4 1-248); settings: protein: recombinant; tags: N-terminal GST; dsDNA, one strand shown
# T8 sequence: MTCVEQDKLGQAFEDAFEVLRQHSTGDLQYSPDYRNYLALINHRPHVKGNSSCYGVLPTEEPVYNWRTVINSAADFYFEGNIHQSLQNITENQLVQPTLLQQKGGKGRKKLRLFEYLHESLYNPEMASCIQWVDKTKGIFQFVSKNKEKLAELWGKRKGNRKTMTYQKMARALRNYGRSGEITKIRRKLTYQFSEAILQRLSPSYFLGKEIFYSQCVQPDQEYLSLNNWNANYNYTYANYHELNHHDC
# Summary of the method: as §1
# ELF4 = ELF4 (Homo sapiens, UniProt Q99607 1-663); settings: protein: recombinant; tags: N-terminal GST; dsDNA, one strand shown
# Sequence of ELF4 (Q99607 whole entry): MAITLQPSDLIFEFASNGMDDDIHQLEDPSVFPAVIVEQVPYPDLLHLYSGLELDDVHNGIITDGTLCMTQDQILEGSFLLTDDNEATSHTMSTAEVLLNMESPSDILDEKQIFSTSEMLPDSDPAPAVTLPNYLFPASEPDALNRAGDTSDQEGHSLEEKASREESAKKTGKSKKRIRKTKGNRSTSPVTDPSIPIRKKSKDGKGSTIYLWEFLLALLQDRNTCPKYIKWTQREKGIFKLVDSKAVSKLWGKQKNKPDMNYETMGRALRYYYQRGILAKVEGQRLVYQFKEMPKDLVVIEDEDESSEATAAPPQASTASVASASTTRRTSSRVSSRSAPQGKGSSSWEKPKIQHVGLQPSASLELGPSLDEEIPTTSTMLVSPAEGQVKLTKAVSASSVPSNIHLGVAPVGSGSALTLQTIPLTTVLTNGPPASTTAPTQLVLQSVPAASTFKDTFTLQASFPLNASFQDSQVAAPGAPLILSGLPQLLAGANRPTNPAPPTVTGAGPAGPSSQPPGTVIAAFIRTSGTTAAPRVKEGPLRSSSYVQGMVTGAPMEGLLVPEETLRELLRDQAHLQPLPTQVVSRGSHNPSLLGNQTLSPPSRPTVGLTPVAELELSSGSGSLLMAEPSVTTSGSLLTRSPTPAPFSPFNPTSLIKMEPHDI
# Summary of the method: as §1
# ELK4 = biological target: T9, ELK4 (Homo sapiens, UniProt P28324-2 1-405); settings: protein: recombinant; tags: N-terminal GST; dsDNA, one strand shown
# T9 sequence: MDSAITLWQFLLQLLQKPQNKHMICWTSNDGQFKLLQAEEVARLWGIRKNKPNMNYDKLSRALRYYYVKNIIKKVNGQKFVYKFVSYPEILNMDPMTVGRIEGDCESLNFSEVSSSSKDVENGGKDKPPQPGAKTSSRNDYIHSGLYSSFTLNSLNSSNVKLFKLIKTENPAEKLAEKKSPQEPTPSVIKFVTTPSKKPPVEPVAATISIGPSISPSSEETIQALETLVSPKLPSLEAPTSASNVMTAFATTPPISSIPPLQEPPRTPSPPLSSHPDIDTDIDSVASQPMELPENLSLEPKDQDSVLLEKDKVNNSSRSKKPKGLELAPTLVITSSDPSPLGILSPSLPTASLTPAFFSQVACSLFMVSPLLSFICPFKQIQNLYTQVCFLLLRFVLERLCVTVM
# Summary of the method: as §1
# ETV2 = biological target: T10, ETV2 (Homo sapiens, UniProt O00321 1-342); settings: protein: recombinant; tags: N-terminal GST; dsDNA, one strand shown
# T10 sequence: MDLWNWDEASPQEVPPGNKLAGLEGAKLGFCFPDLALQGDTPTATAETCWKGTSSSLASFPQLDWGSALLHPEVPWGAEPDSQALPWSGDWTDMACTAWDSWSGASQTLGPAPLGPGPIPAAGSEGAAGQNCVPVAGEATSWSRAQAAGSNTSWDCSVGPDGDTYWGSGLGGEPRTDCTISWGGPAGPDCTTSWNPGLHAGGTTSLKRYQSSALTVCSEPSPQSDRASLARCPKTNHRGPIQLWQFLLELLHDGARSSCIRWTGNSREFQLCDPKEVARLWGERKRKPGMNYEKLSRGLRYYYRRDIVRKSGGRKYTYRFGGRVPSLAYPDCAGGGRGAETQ
# Summary of the method: as §1
# ELF3 = biological target: T11, ELF3 (Homo sapiens, UniProt P78545 1-371); settings: protein: recombinant; tags: N-terminal GST; dsDNA, one strand shown
# T11 sequence: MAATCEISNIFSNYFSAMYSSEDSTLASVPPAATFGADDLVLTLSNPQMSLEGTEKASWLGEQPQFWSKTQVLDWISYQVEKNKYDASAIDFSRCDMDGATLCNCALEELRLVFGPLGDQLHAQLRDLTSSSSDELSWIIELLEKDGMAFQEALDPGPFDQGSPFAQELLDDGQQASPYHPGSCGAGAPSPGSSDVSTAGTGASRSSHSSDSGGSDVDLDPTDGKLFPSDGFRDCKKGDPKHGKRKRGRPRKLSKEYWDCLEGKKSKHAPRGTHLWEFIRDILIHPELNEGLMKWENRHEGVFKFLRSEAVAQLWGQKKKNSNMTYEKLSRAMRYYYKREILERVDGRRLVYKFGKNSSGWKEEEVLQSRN
# Summary of the method: as §1
# CRX = CRX (Homo sapiens, UniProt O43186 1-299); settings: protein: recombinant; tags: N-terminal GST; dsDNA, one strand shown
# Sequence of CRX (O43186 whole entry): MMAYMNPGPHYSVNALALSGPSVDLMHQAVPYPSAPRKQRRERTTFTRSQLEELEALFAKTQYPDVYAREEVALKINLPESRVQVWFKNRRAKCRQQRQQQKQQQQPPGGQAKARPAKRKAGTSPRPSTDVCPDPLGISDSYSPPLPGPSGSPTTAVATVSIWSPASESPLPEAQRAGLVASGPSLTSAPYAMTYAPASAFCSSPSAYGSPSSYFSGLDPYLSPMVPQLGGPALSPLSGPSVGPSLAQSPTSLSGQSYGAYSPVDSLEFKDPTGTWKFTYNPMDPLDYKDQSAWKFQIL
# Summary of the method: as §1
# ETV1 = ETV1 (Homo sapiens, UniProt P50549 1-477); settings: protein: recombinant; tags: N-terminal GST; dsDNA, one strand shown
# Sequence of ETV1 (P50549 whole entry): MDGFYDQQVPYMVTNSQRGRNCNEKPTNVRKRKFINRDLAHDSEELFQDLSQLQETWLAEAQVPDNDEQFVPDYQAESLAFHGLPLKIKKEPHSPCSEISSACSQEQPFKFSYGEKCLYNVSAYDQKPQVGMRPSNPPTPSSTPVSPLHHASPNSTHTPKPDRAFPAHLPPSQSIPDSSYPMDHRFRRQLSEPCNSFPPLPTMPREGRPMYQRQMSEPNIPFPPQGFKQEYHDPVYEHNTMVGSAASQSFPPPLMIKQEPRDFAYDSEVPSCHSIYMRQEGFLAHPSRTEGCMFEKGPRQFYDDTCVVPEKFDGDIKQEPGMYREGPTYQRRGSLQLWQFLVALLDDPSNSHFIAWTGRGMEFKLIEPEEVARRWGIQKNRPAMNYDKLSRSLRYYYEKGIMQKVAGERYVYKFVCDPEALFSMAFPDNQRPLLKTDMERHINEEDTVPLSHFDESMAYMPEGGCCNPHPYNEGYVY
# Summary of the method: as §1
sequence,measurement,setting,value
CTACTG,binding signal,FLI1,"1.31 fold enrichment (6-mer frequency, TF over GST control)"
same,binding signal,ELK1,"1.28 fold enrichment (6-mer frequency, TF over GST control)"
same,binding signal,GABPA,"1.35 fold enrichment (6-mer frequency, TF over GST control)"
same,binding signal,ERG,"1.22 fold enrichment (6-mer frequency, TF over GST control)"
same,binding signal,ELF1,"1.34 fold enrichment (6-mer frequency, TF over GST control)"
same,binding signal,EHF,"1.33 fold enrichment (6-mer frequency, TF over GST control)"
same,binding signal,SPI1,"1.23 fold enrichment (6-mer frequency, TF over GST control)"
same,binding signal,SPIB,"1.05 fold enrichment (6-mer frequency, TF over GST control)"
same,binding signal,ELK3,"1.09 fold enrichment (6-mer frequency, TF over GST control)"
same,binding signal,FEV,"1.33 fold enrichment (6-mer frequency, TF over GST control)"
same,binding signal,ETV5,"1.35 fold enrichment (6-mer frequency, TF over GST control)"
same,binding signal,HSF1,"1.24 fold enrichment (6-mer frequency, TF over GST control)"
same,binding signal,SPIC,"1.32 fold enrichment (6-mer frequency, TF over GST control)"
same,binding signal,ELF4,"1.26 fold enrichment (6-mer frequency, TF over GST control)"
same,binding signal,ELK4,"1.26 fold enrichment (6-mer frequency, TF over GST control)"
same,binding signal,ETV2,"1.4 fold enrichment (6-mer frequency, TF over GST control)"
same,binding signal,ELF3,"1.3 fold enrichment (6-mer frequency, TF over GST control)"
same,binding signal,CRX,"1.08 fold enrichment (6-mer frequency, TF over GST control)"
same,binding signal,ETV1,"1.3 fold enrichment (6-mer frequency, TF over GST control)"
